From PubChem
Hits are enriched below; roughly 5% of the tested compounds scored in any of these assays.
UCHL1 block: blocks human UCHL1 ubiquitin-rhodamine cleavage; hit rate 0.2% among 47,000; purified UCHL1, Ub-rhodamine cleavage fluorescence; AID 1645859; P09936; inhibition, % at 20 µM
USP7 inh: blocks human USP7 ubiquitin-rhodamine cleavage; purified USP7, Ub-rhodamine cleavage fluorescence; inhibition, % at 20 µM; hit rate 0.3% among 47,000; AID 1645854
USP8 inh: human USP8 deubiquitinase inhibition | purified USP8, Ub-rhodamine cleavage fluorescence, 30 min | inhibition, % at 20 µM | hit rate 4.2% among 47,000
USP10 block: blocks human USP10 ubiquitin-rhodamine cleavage; Q14694; purified USP10, Ub-rhodamine fluorescence, 60 min; inhibition, % at 20 µM; hit rate 1.1% among 47,000; AID 1645856
Numbers without * were called inactive; . = no result shown. No stated cut-off is given here; in the data, active means inhibition above about 30%; inactive means the rest.

SMILES	UCHL1 block	USP7 inh	USP8 inh	USP10 block
Cc1ccc(C)c(NC(=O)Cn2ccc3ccn(C)c3c2=O)c1	-1.7	-0.6	5.1	0.2
Cc1ccc(NC(=O)Nc2ccc(C)n(CC(=O)Nc3ccc(C)cc3C)c2=O)cc1	0.3	37.4*	68.9*	63.1*
CCc1nc2c3cnn(-c4ccc(C)c(C)c4)c3ncn2n1	-3.1	-2.6	-2.3	1.0
Cc1cc(NCC2CCCO2)n2nc(-c3cccc(Cl)c3)c(C)c2n1 (stereo unspecified)	9.9	4.4	6.3	5.3
Cc1ccccc1NC(=O)CSC1=NC2(CCCCC2)Nc2ccccc21	0.2	1.8	37.5*	3.0
CCOC(=O)N1CCN(C(=O)NC2CCCC2)CC1	1.8	3.3	0.0	0.9
CCn1c(-c2nnc(SCC(=O)NCCc3nc4ccccc4[nH]3)o2)cc2ccccc21	12.8	46.2*	3.5	1.1
CC1CCN(S(=O)(=O)c2cn(CC(=O)Nc3ccc4c(c3)OCO4)cn2)CC1	0.6	1.4	9.9	2.3
Cc1ccc2cc3c(nc2c1)OC(=O)N(Cc1ccc(C)o1)C3	-4.2	0.3	50.1*	13.3
O=C(CCCCCn1c(=O)[nH]c2ccccc2c1=O)NCc1ccccc1Cl	2.1	1.3	28.1	1.8
COc1cc(O)c2c(O)c3c(cc2c1)CC(C)OC3=O (stereo unspecified)	20.0	-46.5	28.7	6.8
CC(=O)N[C@@]12CN(C)CC[C@@H]1[C@@H](c1ccccc1)N(CC(=O)Nc1cccc(F)c1C)C2	-7.7	-13.2	-17.3	-4.2
O=C(NC1CCCC1)C1CC(=O)N(c2cccc(-c3noc(-c4cccs4)n3)c2)C1 (stereo unspecified)	3.9	1.4	-0.3	45.3*
Cc1nn(-c2ccc(Cl)cc2)c2[nH]c(=O)c(CNCc3ccc(F)cc3)cc12	-1.6	7.0	76.1*	-5.8
Cc1cccc(NC(=O)Nc2nnc(CC(=O)NCc3ccccc3)s2)c1	-3.9	11.0	-1.4	20.9
CC1(C)OC(=O)[C@@]2(C)N[C@]1(C)C[C@@H]2C(=O)Nc1cccc2cccnc12	1.7	3.3	41.2*	-2.1
Cc1ccc(NC(=O)Cn2cnc(-c3noc(-c4cccnc4)n3)c2)cc1	-1.8	2.8	-3.6	-8.0
O=C(C1CN(C(=O)c2cnc3ccccc3n2)c2ccccc2O1)N1CCOCC1 (stereo unspecified)	4.0	-0.1	69.8*	-0.1
O=c1c(-c2ccc(O)cc2)coc2cc(O)cc(O)c12	-1.8	1.9	5.6	1.8
NC(=O)c1nc(-c2cccnc2)nc2c1[nH]c(=O)n2-c1ccc2c(c1)OCO2	0.7	7.0	53.1*	25.3
Cc1ccccc1NC(=O)Cn1cc(-c2noc(-c3ccccc3)n2)nc1C	-0.1	4.7	7.3	9.3
NC(=O)c1cccc(NS(=O)(=O)c2ccccc2)c1	-3.1	2.0	2.4	2.0
O=C(CCCn1c(=O)c2ccccc2n(CC(=O)NCc2ccccc2Cl)c1=O)NCc1ccc2c(c1)OCO2	6.1	27.4	72.5*	56.7*
Cc1ccc(S(=O)(=O)NCc2ccc(C(=O)NCCc3ccc(S(N)(=O)=O)cc3)cc2)cc1	2.5	21.1	63.0*	48.7*
Cc1nc2c(c(=O)[nH]1)CCN(Cc1c[nH]c3ccccc13)C2	-2.8	.	-3.1	0.3
SMILES	UCHL1 block	USP7 inh	USP8 inh	USP10 block
Cc1c(CNCc2ccc(F)cc2)c(C(=O)O)c(C)n1-c1ccccc1	-6.9	-10.1	43.4*	-7.7
CCN(c1ccc(NC(=O)CSc2nccc(=O)[nH]2)cc1)C(C)C	6.0	6.0	58.8*	2.6
Cc1cc(F)ccc1NC(=O)Cc1nnc(-c2ccc3ncccc3c2)o1	-0.7	4.7	46.9*	-3.2
O=S(=O)(Nc1ccc(Oc2ccccc2)cc1)c1ccccc1	11.3	-9.1	34.4*	23.4
CCOc1cccc(-c2noc(-c3nn(-c4cccc(C)c4)ccc3=O)n2)c1	7.9	-1.5	87.9*	8.6
O=C(CCCCn1c(=O)[nH]c2ccccc2c1=O)Nc1cccc(Cl)c1	0.5	30.4*	81.4*	19.8
COc1ccc(-c2cc(-c3nnc(COC(=O)C4COc5ccccc5O4)o3)c3ccccc3n2)cc1OC (stereo unspecified)	-7.8	-0.4	-7.2	-9.9
c1coc(CNc2nc3ccccc3n3nnnc23)c1	-153.5	-139.7	-330.8	-2.9
COc1ccc(-c2n[nH]c3c2CN(C(=O)/C=C/c2ccccc2)CC3)cc1	4.1	-4.0	-35.5	15.8
